About 7,900 targets were measured; listed, in parts, are those with a hit and a random draw of the rest. About 0.6% of all pairs of compound and target were hits.
How the values were obtained:
Experiment in all cases: log2 fold change, soluble protein after heating vs DMSO (PISA); higher = thermal stabilisation; K562 cells, 10 uM, 30 min; active = over 0.2 and 3.5 SD of the protein, either way, in both replicates (recomputed)
[1] = compound: C1COCCN1CCN2C3=CC=CC=C3N=C2NC(=O)C4=CC(=CC=C4)[N+](=O)[O-] [IRAK-1-4 Inhibitor I]
In short: (§1)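 Soluble protein was quantified by TMTpro 16plex LC-MS/MS after channel sums were equalised. It was obtained as the supernatant after 21,000xg for 90 min from pooled aliquots of K562 cells (2×10^6 cells/mL, 10 μM compound, 30 min) heated for 3 min across 48°C-58°C and extracted in PBS with 0.5% NP-40 at 4°C. Thermal stability values are relative to control samples and come from duplicates. They are given as log2 fold changes.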

[2] = compound: C=CC(=O)N1CCC[C@@H](n2nc(-c3ccc(Oc4ccccc4)cc3)c3c(N)ncnc32)C1 [ibrutinib]
In short: as §1

[3] = compound: CC(=O)c1cnc2ccc(-c3cc(Cl)c(O)c(Cl)c3)nc2c1N[C@H]1CC[C@H](CN(C)C)CC1
In short: as §1

[4] = compound: CC(C)(C)Cn1c(N)nc2ccc(-c3[nH]c(C(C)(C)C)nc3-c3ccc(F)cc3)nc21 [ralimetinib]
In short: as §1

[5] = compound: CC(C)(O)CC(=O)NCCn1ccc2ncnc(Nc3ccc(Oc4cccc(C(F)(F)F)c4)c(Cl)c3)c21
In short: as §1

[6] = compound: CC(C)C1=C2N=C(C=C(N2N=C1)NCC3=CC=CC=C3)NCCCCCCN
In short: as §1

[7] = compound: CC(C)C[C@@H](C=O)NC(=O)[C@H](CC(C)C)NC(=O)[C@H](CC(C)C)NC(=O)OCc1ccccc1
In short: as §1

[8] = compound: CC(C)N(C[C@H]1O[C@@H](n2cnc3c(N)ncnc32)[C@H](O)[C@@H]1O)[C@H]1C[C@@H](CCc2nc3cc(C(C)(C)C)ccc3[nH]2)C1 [pinometostat]
In short: as §1

[9] = compound: CC1=C(C(CC(=O)N1)C2=CC=C(C=C2)C(F)(F)F)C(=O)NC3=C(C=C4C(=C3)C=NN4)F
In short: as §1

[10] = compound: CC1=C(C2=C(C=C1)C(=O)C3=CC=CC=C3N2CCCN)C
In short: as §1

Measured: log2 fold change

USP24 (UniProt Q9UPU5)
inactive: [1] 0.052 | [2] 0.086 | [3] 0.156 | [4] -0.077 | [5] -0.093 | [6] 0.004 | [7] -0.043 | [8] -0.026 | [9] -0.08 | [10] 0.017

UXT isoform 2 (UniProt Q9UBK9)
Sequence of UniProt Q9UBK9 (Q9UBK9 whole entry, looked up): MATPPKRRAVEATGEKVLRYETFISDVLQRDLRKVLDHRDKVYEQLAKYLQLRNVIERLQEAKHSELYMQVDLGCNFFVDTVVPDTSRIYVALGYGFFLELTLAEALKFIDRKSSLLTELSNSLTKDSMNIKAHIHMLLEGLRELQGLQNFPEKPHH
inactive: [1] 0.103 | [2] -0.033 | [3] -0.019 | [4] -0.031 | [5] -0.005 | [6] 0.316 | [7] 0.082 | [8] -0.141 | [9] -0.016 | [10] 0.194

TMEM214 (UniProt Q6NUQ4)
inactive: [1] -0.076 | [2] -0.063 | [3] 0.028 | [4] -0.03 | [5] 0.019 | [6] 0.066 | [7] 0.044 | [8] 0.073 | [9] 0.014 | [10] 0.074

TUBA4A (UniProt P68366)
inactive: [1] 0.039 | [2] 0.01 | [3] 0.001 | [4] -0.044 | [5] -0.032 | [6] 0 | [7] 0.016 | [8] -0.039 | [9] -0.014 | [10] 0.011

TXNRD1 (UniProt Q16881)
inactive: [1] 0.064 | [2] -0.035 | [3] -0.062 | [4] -0.088 | [5] -0.049 | [6] -0.013 | [7] -0.03 | [8] -0.042 | [9] -0.011 | [10] 0.077

VPS39 (UniProt Q96JC1)
inactive: [1] -0.055 | [2] -0.015 | [3] -0.036 | [4] -0.018 | [5] -0.039 | [6] -0.265 | [7] 0.031 | [8] 0.032 | [9] -0.027 | [10] 0.008

VPS52 (UniProt Q8N1B4)
inactive: [1] -0.057 | [2] 0.068 | [3] 0 | [4] 0.05 | [5] -0.161 | [6] -0.02 | [7] 0.088 | [8] 0.048 | [9] -0.018 | [10] 0.142

WDR47 (UniProt O94967)
inactive: [1] -0.089 | [2] 0.055 | [3] 0.028 | [4] -0.005 | [5] -0.03 | [6] 0.028 | [7] -0.048 | [8] -0.017 | [9] 0.024 | [10] 0.015

USP3 (UniProt Q9Y6I4)
inactive: [1] 0.035 | [2] -0.083 | [3] -0.126 | [4] -0.013 | [5] -0.107 | [6] -0.146 | [7] -0.145 | [8] -0.075 | [9] 0.006 | [10] -0.006

TXNIP (UniProt Q9H3M7)
active: [10] -0.42
inactive: [1] 0.05 | [2] 0.016 | [3] -0.053 | [4] 0.13 | [5] 0.072 | [6] -0.371 | [7] 0.128 | [8] -0.083 | [9] -0.097

UBAP2L isoform 5 (UniProt Q14157)
inactive: [1] 0.053 | [2] 0.04 | [3] 0.017 | [4] -0.007 | [5] 0.003 | [6] 0.053 | [7] -0.012 | [8] -0.032 | [9] 0.009 | [10] 0.068

TMEM192 (UniProt Q8IY95)
inactive: [1] 0.047 | [2] -0.014 | [3] -0.012 | [4] 0.025 | [5] 0.004 | [7] 0.029 | [8] 0.051 | [9] -0.004 | [10] -0.019
active: [6] -0.481

WDCP (UniProt Q9H6R7)
inactive: [1] -0.01 | [2] -0.038 | [3] 0.078 | [4] -0.006 | [5] -0.053 | [6] 0.032 | [7] 0.014 | [8] 0.076 | [9] 0.055 | [10] 0.023

WASHC3 (UniProt Q9Y3C0)
Sequence of UniProt Q9Y3C0 (Q9Y3C0 whole entry, looked up): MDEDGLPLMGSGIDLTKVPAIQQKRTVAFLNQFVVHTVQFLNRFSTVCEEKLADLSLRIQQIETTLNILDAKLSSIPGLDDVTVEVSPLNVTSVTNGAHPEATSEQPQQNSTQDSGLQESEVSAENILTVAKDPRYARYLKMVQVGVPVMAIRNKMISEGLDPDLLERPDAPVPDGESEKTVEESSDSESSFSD
inactive: [1] 0.096 | [2] 0.015 | [3] 0.023 | [4] -0.033 | [5] 0.024 | [6] -0.166 | [7] -0.041 | [8] -0.074 | [9] 0.059 | [10] 0.032

UBE2Q1 (UniProt Q7Z7E8)
Sequence of UniProt Q7Z7E8 (Q7Z7E8 whole entry, looked up): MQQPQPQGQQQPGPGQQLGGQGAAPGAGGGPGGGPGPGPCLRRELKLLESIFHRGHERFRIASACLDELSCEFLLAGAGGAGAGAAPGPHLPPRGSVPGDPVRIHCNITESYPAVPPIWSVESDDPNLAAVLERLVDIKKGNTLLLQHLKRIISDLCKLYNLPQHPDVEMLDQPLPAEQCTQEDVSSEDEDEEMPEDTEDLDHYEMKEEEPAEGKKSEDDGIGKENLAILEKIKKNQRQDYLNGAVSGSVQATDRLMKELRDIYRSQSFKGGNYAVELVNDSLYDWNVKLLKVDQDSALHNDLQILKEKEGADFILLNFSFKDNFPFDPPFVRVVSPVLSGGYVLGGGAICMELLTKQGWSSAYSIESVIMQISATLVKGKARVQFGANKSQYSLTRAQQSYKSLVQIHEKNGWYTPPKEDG
inactive: [1] 0.024 | [2] -0.012 | [3] 0.029 | [4] -0.015 | [5] -0.062 | [6] -0.192 | [7] -0.11 | [8] 0.005 | [9] -0.01 | [10] -0.006

XRCC5 (UniProt P13010)
Sequence of UniProt P13010 (P13010 whole entry, looked up): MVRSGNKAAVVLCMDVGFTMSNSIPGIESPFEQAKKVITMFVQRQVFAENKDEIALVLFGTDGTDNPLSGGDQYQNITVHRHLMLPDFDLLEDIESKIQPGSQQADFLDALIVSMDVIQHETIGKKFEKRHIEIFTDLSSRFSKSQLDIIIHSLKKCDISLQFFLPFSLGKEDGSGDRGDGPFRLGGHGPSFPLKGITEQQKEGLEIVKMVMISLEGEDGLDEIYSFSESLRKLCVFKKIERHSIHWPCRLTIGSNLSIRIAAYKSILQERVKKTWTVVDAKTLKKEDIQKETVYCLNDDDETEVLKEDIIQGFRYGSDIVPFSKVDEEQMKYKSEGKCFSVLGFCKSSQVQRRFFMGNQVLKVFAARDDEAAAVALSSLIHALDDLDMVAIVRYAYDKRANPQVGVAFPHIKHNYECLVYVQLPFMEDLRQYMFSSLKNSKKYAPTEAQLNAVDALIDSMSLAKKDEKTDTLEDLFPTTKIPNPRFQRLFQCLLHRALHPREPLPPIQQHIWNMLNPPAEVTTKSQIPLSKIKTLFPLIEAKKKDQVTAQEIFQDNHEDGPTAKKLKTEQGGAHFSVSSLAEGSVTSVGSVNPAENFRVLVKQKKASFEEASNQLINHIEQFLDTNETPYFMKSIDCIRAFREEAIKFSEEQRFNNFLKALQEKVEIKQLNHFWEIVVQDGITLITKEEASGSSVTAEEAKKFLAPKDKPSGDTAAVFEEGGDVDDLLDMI
active: [6] -0.505
inactive: [1] -0.264 | [2] -0.104 | [3] -0.214 | [4] 0.083 | [5] -0.175 | [7] 0.126 | [8] -0.01 | [9] 0 | [10] -0.065

UFM1 (UniProt P61960)
Sequence of UniProt P61960 (P61960 whole entry, looked up): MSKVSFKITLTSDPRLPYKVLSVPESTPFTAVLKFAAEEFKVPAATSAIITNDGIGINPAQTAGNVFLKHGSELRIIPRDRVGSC
inactive: [1] 0.219 | [2] 0.026 | [3] 0.003 | [4] 0 | [5] -0.117 | [6] 0.06 | [7] 0.055 | [8] 0.013 | [9] -0.057 | [10] 0.133

VRK2 (UniProt Q86Y07)
active: [3] 0.32
inactive: [1] 0.004 | [2] 0.003 | [4] 0.21 | [5] -0.088 | [6] 0.027 | [7] 0.074 | [8] 0.075 | [9] -0.03 | [10] 0.109

UBA1 (UniProt P22314)
inactive: [1] -0.145 | [2] -0.058 | [3] -0.047 | [4] 0.068 | [5] -0.15 | [7] -0.055 | [8] 0.019 | [9] 0.023 | [10] 0.336
active: [6] -0.363

TMEM223 (UniProt A0PJW6)
Sequence of UniProt A0PJW6 (A0PJW6 whole entry, looked up): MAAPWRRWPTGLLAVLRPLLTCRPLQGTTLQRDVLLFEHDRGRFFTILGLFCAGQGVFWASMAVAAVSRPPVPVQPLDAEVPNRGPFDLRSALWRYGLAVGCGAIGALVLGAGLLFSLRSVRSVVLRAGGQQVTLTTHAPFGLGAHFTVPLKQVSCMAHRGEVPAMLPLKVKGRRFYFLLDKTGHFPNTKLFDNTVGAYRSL
inactive: [1] 0.039 | [2] 0.006 | [3] -0.101 | [4] -0.009 | [5] 0.114 | [6] -0.063 | [7] 0 | [8] -0.019 | [9] -0.087 | [10] 0.042

TNPO2 (UniProt O14787)
Sequence of UniProt O14787 (O14787 whole entry, looked up): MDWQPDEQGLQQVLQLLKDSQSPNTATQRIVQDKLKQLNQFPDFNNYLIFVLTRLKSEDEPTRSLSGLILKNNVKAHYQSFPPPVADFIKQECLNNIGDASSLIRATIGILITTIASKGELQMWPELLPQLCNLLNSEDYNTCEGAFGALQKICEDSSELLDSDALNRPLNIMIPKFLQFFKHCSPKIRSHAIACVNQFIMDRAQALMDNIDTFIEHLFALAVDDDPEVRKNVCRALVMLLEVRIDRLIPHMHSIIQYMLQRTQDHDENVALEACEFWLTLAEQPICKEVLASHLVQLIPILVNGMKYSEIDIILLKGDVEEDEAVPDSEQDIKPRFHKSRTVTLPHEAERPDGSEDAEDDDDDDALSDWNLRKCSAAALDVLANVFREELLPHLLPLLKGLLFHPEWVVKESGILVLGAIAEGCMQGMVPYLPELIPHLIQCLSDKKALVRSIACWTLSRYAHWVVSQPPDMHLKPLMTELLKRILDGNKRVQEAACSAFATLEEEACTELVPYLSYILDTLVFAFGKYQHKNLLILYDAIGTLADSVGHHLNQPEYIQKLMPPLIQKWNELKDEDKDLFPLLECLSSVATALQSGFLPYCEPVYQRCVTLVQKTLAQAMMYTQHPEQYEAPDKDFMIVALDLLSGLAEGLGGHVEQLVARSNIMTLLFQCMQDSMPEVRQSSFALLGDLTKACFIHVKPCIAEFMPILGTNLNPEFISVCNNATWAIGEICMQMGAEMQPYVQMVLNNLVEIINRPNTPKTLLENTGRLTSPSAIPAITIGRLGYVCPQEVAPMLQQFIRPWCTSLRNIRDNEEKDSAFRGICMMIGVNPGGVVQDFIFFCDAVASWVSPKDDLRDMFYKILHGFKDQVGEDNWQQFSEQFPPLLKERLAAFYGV
inactive: [1] -0.088 | [2] -0.023 | [3] -0.051 | [4] 0.027 | [5] -0.138 | [7] -0.042 | [8] 0.012 | [9] 0.023 | [10] -0.171
active: [6] -0.339

TYW1 (UniProt Q9NV66)
Sequence of UniProt Q9NV66 (Q9NV66 whole entry, looked up): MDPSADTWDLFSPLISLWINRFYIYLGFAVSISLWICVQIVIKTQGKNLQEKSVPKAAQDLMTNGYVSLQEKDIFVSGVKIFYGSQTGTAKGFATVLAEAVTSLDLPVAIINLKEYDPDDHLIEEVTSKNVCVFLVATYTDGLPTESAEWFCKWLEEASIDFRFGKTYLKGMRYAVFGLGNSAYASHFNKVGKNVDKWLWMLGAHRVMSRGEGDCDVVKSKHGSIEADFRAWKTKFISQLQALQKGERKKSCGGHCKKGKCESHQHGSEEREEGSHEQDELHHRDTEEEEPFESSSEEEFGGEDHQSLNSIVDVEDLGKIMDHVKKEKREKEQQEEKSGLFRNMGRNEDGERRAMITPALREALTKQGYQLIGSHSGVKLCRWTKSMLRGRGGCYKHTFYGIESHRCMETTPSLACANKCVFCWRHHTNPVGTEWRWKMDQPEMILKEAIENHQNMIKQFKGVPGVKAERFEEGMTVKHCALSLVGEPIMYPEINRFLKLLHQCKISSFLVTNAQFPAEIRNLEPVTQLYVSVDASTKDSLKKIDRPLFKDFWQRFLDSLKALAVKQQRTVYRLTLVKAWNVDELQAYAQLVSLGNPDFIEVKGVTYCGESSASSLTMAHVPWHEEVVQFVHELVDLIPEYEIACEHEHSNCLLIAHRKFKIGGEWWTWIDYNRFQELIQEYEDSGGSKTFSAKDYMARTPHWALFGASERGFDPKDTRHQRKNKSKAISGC
inactive: [1] -0.031 | [2] -0.043 | [3] -0.096 | [4] 0.044 | [5] 0 | [6] 0.03 | [7] -0.056 | [8] 0.005 | [9] -0.074 | [10] 0.051

TTC4 (UniProt O95801)
inactive: [1] -0.058 | [2] -0.031 | [3] -0.052 | [4] 0.168 | [5] -0.072 | [6] -0.119 | [7] 0.024 | [8] -0.015 | [9] -0.001 | [10] 0

TRMT61A (UniProt Q96FX7)
inactive: [1] 0.07 | [2] 0.14 | [3] -0.002 | [4] 0.06 | [5] 0.109 | [6] -0.099 | [7] 0.086 | [8] 0.188 | [9] -0.034 | [10] -0.401

TRIM4 (UniProt Q9C037)
inactive: [1] -0.157 | [2] 0.173 | [3] -0.063 | [4] 0.023 | [5] -0.183 | [6] -0.078 | [7] -0.013 | [8] 0.173 | [9] -0.023 | [10] 0.089

TMTC3 (UniProt Q6ZXV5)
inactive: [1] 0.007 | [2] -0.033 | [3] -0.007 | [4] 0 | [5] 0.022 | [6] -0.218 | [7] 0.028 | [8] -0.019 | [9] -0.008 | [10] 0.018

VPS50 (UniProt Q96JG6)
Sequence of UniProt Q96JG6 (Q96JG6 whole entry, looked up): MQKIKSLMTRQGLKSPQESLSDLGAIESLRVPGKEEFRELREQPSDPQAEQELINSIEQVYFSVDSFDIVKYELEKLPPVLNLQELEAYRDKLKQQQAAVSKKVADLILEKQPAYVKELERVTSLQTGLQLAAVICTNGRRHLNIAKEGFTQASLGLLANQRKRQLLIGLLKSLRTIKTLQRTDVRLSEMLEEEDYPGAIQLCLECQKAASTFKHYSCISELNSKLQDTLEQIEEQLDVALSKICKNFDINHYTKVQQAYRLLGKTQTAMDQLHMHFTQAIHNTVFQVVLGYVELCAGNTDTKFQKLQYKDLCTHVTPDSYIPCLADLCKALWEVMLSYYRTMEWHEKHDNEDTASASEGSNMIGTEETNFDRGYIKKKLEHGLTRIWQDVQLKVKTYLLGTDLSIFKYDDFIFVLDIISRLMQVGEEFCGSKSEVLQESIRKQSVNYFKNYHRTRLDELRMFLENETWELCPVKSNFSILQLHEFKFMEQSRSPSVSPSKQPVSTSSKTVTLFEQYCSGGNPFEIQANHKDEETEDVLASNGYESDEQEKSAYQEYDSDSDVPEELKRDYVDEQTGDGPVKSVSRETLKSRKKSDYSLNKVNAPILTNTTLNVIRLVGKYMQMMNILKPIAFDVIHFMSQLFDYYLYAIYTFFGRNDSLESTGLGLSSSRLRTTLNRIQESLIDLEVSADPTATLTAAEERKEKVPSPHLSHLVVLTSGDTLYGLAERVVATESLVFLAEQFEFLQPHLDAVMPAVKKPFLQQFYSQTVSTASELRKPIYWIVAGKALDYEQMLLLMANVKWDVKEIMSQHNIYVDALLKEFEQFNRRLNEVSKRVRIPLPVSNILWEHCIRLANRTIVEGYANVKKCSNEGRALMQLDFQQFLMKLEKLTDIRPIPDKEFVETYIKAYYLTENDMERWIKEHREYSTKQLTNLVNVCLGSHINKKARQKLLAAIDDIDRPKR
inactive: [1] -0.046 | [2] -0.009 | [3] -0.003 | [4] 0.12 | [5] -0.138 | [6] -0.099 | [7] 0.053 | [8] -0.014 | [9] 0.025 | [10] 0.023

VTA1 (UniProt Q9NP79)
inactive: [1] -0.02 | [2] -0.001 | [3] -0.013 | [4] -0.009 | [5] -0.074 | [6] -0.12 | [7] -0.007 | [8] -0.041 | [9] 0.012 | [10] 0.068

XPNPEP3 (UniProt Q9NQH7)
Sequence of UniProt Q9NQH7 (Q9NQH7 whole entry, looked up): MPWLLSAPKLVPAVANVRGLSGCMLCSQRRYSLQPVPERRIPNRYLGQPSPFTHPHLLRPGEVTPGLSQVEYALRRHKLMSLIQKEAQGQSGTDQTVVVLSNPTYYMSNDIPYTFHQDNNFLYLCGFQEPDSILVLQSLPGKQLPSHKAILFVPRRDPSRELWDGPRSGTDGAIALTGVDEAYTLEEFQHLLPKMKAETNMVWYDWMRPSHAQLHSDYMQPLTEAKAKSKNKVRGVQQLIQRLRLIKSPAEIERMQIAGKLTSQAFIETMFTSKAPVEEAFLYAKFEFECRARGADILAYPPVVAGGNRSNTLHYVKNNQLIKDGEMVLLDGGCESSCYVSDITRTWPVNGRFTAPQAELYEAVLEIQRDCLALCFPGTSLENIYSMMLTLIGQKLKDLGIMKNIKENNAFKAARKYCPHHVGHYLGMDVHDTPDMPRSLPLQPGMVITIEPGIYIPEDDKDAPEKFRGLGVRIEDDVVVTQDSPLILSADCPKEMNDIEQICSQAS
inactive: [1] 0.061 | [2] 0.044 | [3] 0.019 | [4] -0.013 | [5] 0.021 | [6] -0.002 | [7] -0.018 | [8] -0.015 | [9] -0.003 | [10] -0.028

VPS51 (UniProt Q9UID3)
inactive: [1] 0.016 | [2] -0.015 | [3] 0.009 | [4] 0.024 | [5] -0.042 | [6] -0.115 | [7] 0.001 | [8] 0.05 | [9] 0.033 | [10] 0.105

Reference: the supplement of paper PMC10849652
